Test results reported in PubChem BioAssay AID463173 (ICCB-Longwood Screening Facility, Harvard Medical School, 2010).
Screen size: about 52,000 compounds; about 4,300 (8.3%) were called active. Rule as the data show it: active = survival mostly below about 52% (no sharp cut-off); inactive = mostly above about 56%. The full list was thinned out, with actives kept by preference.

test system: DeltatarO mutant; assay: S. aureus survival, RN4220 and DeltatarO strains – OD600, teichoic acid synthesis inhibitors, primary screen (AID 463173); conditions: S. aureus RN4220 wild type/DeltatarO growth, OD600, 18 h, hits give low values, screened at 18.75 µg/mL (by protocol)

Row | Structure (SMILES) | survival
1 | CCN(C(=O)Cn1ncc2c1-c1cc(C)ccc1OC2)c1cc(Cl)ccc1OC | 31% (active)
2 | CCOC(=O)c1c(NC(=O)/C=C/c2ccc(OCC)cc2)sc2c1CCCC2 | 36% (active)
3 | COC(=O)C1CC(=O)N(c2ccccc2)C1 (stereo not given) | 72% (inactive)
4 | COCc1nc2ccccc2n1CCOc1cccc(C)c1 | 39% (active)
5 | COc1ccc(OC)c(NC(=O)C(C)n2nc(C)c3c(C)n(-c4ccccc4)nc3c2=O)c1 (stereo not given) | 93% (inactive)
6 | O=C(Nc1sc2c(c1C(=O)c1ccccc1)CCCC2)c1ccco1 | 73% (inactive)
7 | Cc1sc(-n2c(C)cc(/C=C(\C#N)C(=O)NCc3ccco3)c2C)c(C#N)c1C | 84% (inactive)
8 | CCc1ccc(NC(=O)CNC(=O)Cn2c(C)cc3ccccc3c2=O)cc1 | 114% (inactive)
9 | Cc1cccc(-c2nc(CN3CCCC(C(=O)NCc4ccc(Cl)cc4)C3)c(C)o2)c1 (stereo not given) | 18% (active)
10 | COc1ccc(OC)c(CCNC(=O)c2sc3nc4n(c(=O)c3c2C)CCCC4)c1 | 80% (inactive)
11 | Cc1ccc(Cl)cc1N1CCN(c2ncnc3onc(-c4ccc(F)cc4)c23)CC1 | 97% (inactive)
12 | Cc1ccc(OC(=O)c2cccnc2)cc1 | 97% (inactive)
13 | COc1ccc(-c2noc(-c3ccc(C)cc3Cl)n2)cc1OC | 136% (inactive)
14 | CCc1cc(C=Nc2ccccc2)c(O)s1 | 98% (inactive)
15 | CCc1ccc(NC(=O)CC2C(=O)N(c3ccccc3)C(=O)N2C(C)C)cc1 (stereo not given) | -5% (active)
16 | O=C(NCc1ccc2c(c1)CCN2C(=O)c1ccc(Cl)cc1)c1cccc(F)c1 | 61% (inactive)
17 | Cc1nn(-c2ccc(N3CCCC3)nn2)c(C)c1CCC(=O)Nc1ccccc1 | 83% (inactive)
18 | COC(=O)c1ccccc1NC(=O)CCCn1c(C)c2cnn(-c3ccccc3)c(=O)c2c1C | 90% (inactive)
19 | COc1ccc2c(CNC3CCC(C)CC3)c(C(=O)O)n(Cc3ccc(F)cc3)c2c1 (stereo not given) | 70% (inactive)
20 | Cc1cccc(-c2nc(SCC(=O)Nc3cccc(C(F)(F)F)c3)n3[nH]c(=O)cc3n2)c1 | 0% (active)
21 | COc1ccc(Cl)cc1NC(=O)c1ccc2nc(Cc3ccccc3)oc2c1 | 101% (inactive)
22 | COc1ccccc1OCc1nc(C#N)c(NCc2ccc(C)cc2)o1 | 83% (inactive)
23 | CCCNC(=O)C1CCC(Cn2c(=O)c3sccc3n(CC(=O)N3CCC(C)CC3)c2=O)CC1 (stereo not given) | 73% (inactive)

Row | Structure (SMILES) | survival
24 | O=C1c2[nH]nc(-c3ccccc3)c2C(c2ccccc2)N1c1cccc(C(F)(F)F)c1 (stereo not given) | 20% (active)
25 | COc1ccccc1CNC(=O)CCn1c(=O)c2cccn2c2cccnc21 | 80% (inactive)
26 | Cc1ccc(-c2nc(NC(=O)CSc3ccc4ccccc4n3)ns2)cc1 | 77% (inactive)
27 | CCOc1ccc(OCC)c(NC(=O)c2cc3ccccn3n2)c1 | 87% (inactive)
28 | COc1ccc(-c2noc(-c3ccc(NCc4ccccc4OC)c([N+](=O)[O-])c3)n2)cc1 | 57% (inactive)
29 | O=C1CSC(N(c2ccccc2)c2ccccc2)=N1 | 96% (inactive)
30 | COc1ccc(NC(=O)CCSc2nc(-c3ccco3)cc(C(F)(F)F)n2)cc1OC | 50% (inactive)
31 | COCCn1c(SCC(=O)c2c(C)[nH]c3ccccc23)nc2cc(C(=O)NC(C)C)ccc2c1=O | 68% (inactive)
32 | COc1cc(CNc2ccc3[nH]c(=O)[nH]c3c2)cc(Br)c1OCc1ccc(F)cc1 | 99% (inactive)
33 | Cc1ccc(Cn2c(=O)n(-c3cccc(C(F)(F)F)c3)c(=O)c3c(C)c(C)sc32)c(C)c1 | 97% (inactive)
34 | COc1ccc(CCNC(=O)c2ccc3c(c2)sc2nc(-c4ccc(C)cc4)cn23)cc1OC | 81% (inactive)
35 | Cc1ccc(C(=O)CCCn2nnc(-c3ccncc3)n2)cc1C | 100% (inactive)
36 | O=C(Nc1ccc2nc(SCCOc3ccccc3Cl)sc2c1)c1ccc2c(c1)OCO2 | 68% (inactive)
37 | Cc1ccc(NC(=O)Cn2c(=O)n(CCCCC(=O)NCc3ccc4c(c3)OCO4)c(=O)c3ccccc32)cc1 | 72% (inactive)
38 | Cc1ccccc1N(C)S(=O)(=O)c1nnc(NC(=O)c2ccco2)s1 | 94% (inactive)
39 | COC(=O)c1ccc(NC(=O)C(=O)NCCc2csc3nc(-c4ccccc4F)nn23)cc1 | 76% (inactive)
40 | COc1cc(C2C(C(=O)c3ccco3)=C(O)C(=O)N2CCc2ccccc2)ccc1O (stereo not given) | 86% (inactive)
41 | CC1CN(C(=O)N2CCC(C(=O)NC3CCCCCC3)CC2)c2cc(Cl)ccc2O1 (stereo not given) | 61% (inactive)
42 | Cc1ccccc1C(=O)OCc1cc(=O)n2nc(-c3cccs3)sc2n1 | 117% (inactive)
43 | CCN(CC)c1ccc(NC(=O)c2cnn3c(C(F)F)cc(-c4ccccc4)nc23)cc1 | 59% (active)
44 | Cc1ccc(NC(=O)CN2CCSc3ccc(S(=O)(=O)N4CCCC4)cc32)cc1 | 77% (inactive)
45 | Cc1ccc(N=Cc2ccc(C)o2)cc1 | 98% (inactive)
